Rows were chosen to be rich in hits. Some 19% of all compounds tested hit in one or more screens of this group.
HepG2 tox: counter-screen for TGF-b inhibitors: cytotoxicity in HepG2 cells; 0.76% of 410,000 active; AID 588856; Potency, µM (titrated, usually from 46.1 µM), for inactives: at the highest dose activity change, negative = cytotoxicity, hits mostly cytotoxic; HepG2 CAGA-GFP viability, ATP luminescence, 18 h; further: potency means the concentration at half of the fitted maximal effect
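HepG2 CAGA-GFP cells (1000/well, DMEM with 1% FBS) received compound, then TGF-beta at 500 pg/mL final, and were incubated 18 hours at 37 degrees C. Viability was read by CellTiter-Glo luminescence. Media-only wells were set as complete cell-killing and DMSO as no toxicity.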
TDP1 cell noCPT: qHTS for Inhibitors of human tyrosyl-DNA phosphodiesterase 1 (TDP1): qHTS in cells in absence of CPT | 15% of 420,000 active | Potency, µM (series often up to 46.2 µM), for inactives: top-dose activity change, negative = growth inhibition, actives largely listed as inhibitors | DT40 Tdp1-/- hTDP1 cells, no CPT, ATP luminescence, 48 h; further: potency means the concentration at half of the fitted maximal effect; on the % scale 0 is the no-effect control and ±100 the full control effect; nearly all actives have a fitted effect of over 55% in size
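Luminescent ATP content (CellTiter-Glo) served as the growth readout. Knockout chicken DT40 cells expressing human TDP1 were exposed to compounds without camptothecin for a minimum 48 hr at 37 °C.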
TDP1 block: blocks human tyrosyl-DNA phosphodiesterase 1; 0.28% of 350,000 active; recombinant TDP1, AlphaScreen DNA substrate cleavage; Potency, µM (series often up to 130 µM), for inactives: top-dose activity change, negative = inhibition, actives largely listed as inhibitors; further: potency means the concentration at half of the fitted maximal effect; on the % scale 0 is the no-effect control and ±100 the full control effect; nearly all actives have a fitted effect of over 40% in size
Target sequence (Q9NUW8 whole entry, looked up): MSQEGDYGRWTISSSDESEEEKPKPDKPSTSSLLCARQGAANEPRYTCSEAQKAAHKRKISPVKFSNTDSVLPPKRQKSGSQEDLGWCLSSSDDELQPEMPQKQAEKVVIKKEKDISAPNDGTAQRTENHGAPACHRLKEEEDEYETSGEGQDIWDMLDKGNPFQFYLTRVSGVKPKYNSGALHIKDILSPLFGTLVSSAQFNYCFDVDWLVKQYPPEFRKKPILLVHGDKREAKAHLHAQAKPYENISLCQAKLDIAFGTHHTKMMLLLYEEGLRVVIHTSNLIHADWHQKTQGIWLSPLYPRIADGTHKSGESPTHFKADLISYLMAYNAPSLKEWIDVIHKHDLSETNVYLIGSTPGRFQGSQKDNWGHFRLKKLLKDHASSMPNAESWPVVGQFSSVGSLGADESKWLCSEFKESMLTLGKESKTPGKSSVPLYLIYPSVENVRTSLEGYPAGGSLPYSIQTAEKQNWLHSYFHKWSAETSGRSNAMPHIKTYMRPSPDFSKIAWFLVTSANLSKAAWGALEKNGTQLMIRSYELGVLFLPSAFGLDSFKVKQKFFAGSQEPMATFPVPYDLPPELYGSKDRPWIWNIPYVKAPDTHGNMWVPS
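E. coli-derived human Tdp1, 1 nM final. Cpd preinc 15 min RT; substrate 15 nM final, 5 min RT; AS bead mix 10 ug/ml final, 10 min RT. Signal loss = tyrosine-FITC cleavage. No-enzyme wells = max signal.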
IL-1B inflam inh: inflammasome signaling inhibition, IL-1 beta readout. THP-1 LPS/ATP IL-1B secretion, AlphaLISA, 16 h; hits give low values. activity change, % at 57.5 µM. 4.7% of 360,000 active; in the data active means activity change below about -50%; inconclusive means mostly about -30% to -49%; further: on the % scale 0 is the no-effect control and ±100 the full control effect
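THP-1 cells pretreated 1 hr with compounds (up to 57.5 uM final), then stimulated with LPS (250 ng/mL final) plus ATP (1.25 mM final); secreted IL-1B measured by AlphaLISA after 16 hr, decreased signal indicating inhibition.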
TGFb SMAD3 inh: TGF-b pathway inhibition. 1.2% of 410,000 active. HepG2 CAGA-GFP TGF-b/SMAD3 reporter, GFP fluorescence, 18 h; TGF-beta stimulated, 500 pg/mL final. Potency, µM (series often up to 46.1 µM), for the others: at the top dose activity, negative = inhibition, most hits filed as inhibitors; further: potency means the concentration at half of the fitted maximal effect; on the % scale 0 is the no-effect control and ±100 the full control effect; nearly all actives have a fitted effect of over 65% in size
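Smad-responsive CAGA-GFP expression was quantified in HEPG2 cells exposed to compounds and 500 pg/mL final TGF-beta for 18 h at 37 degrees C; unstimulated wells defined full inhibition.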
TDP1 cell CPT: growth inhibition of DT40 Tdp1-/-;hTDP1 cells with camptothecin (screen for TDP1 inhibitors). chicken DT40 Tdp1-/-;hTDP1 cells + 20 nM CPT, ATP luminescence, 48 h. Potency, µM (highest dose often 46.2 µM), inactives show at the highest dose activity change, negative = growth inhibition, usual class: inhibitors. 12% of 420,000 active; further: potency means the concentration at half of the fitted maximal effect; on the % scale 0 is the no-effect control and ±100 the full control effect; nearly all actives have a fitted effect of over 55% in size
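Chicken DT40 Tdp1-/- cells stably complemented with human TDP1 were seeded at 400 cells/well in medium containing 20 nM camptothecin, exposed to pin-transferred compounds, and grown at 37 °C for at least 48 hr. Viability was read as ATP luminescence.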
The depositor's hits bear a star; i = inactive; ? = inconclusive; . = no result shown; ! = not confirmed by another sample; [ ] = another dose, or the depositor's remark. Unless noted, the call rests on the fitted dose curve; in most records, active means well fitted curve in the direction sought with a large enough effect; inconclusive means small, poorly fitted or top-dose-only effect, or another doubt; inactive means no such curve, though single readings can be large; an effect the other way counts as inactive or inconclusive.

SMILES	HepG2 tox	TDP1 cell noCPT	TDP1 block	IL-1B inflam inh	TGFb SMAD3 inh	TDP1 cell CPT
Cc1ccc(C(=O)O/N=C(\N)c2cccc([N+](=O)[O-])c2)cc1	-2%	-15%	3%	1	-3%	-30%
CCc1nnc2c3ccccc3nc(Nc3cc(C)cc(C)c3)n12	-4%	3.7µM*	2%	.	8%	6.5µM*
Cc1oc(-c2ccc(Cl)cc2)nc1CS(=O)CC(=O)NCCCN1CC(C)CC(C)C1 (configuration not stated)	-31%	?	1%	-70*	?	?
CCOc1cc(OCC)nc(S(C)(=O)=O)n1	-1%	15µM*	-1%	0	-18%	21µM*
COc1cc(C2C3=C(COC3=O)Oc3cc4c(cc32)OCO4)ccc1OC(C)=O (configuration not stated)	0%	1.8µM*	.	22	-10%	1.6µM*
COc1ccc(NS(=O)(=O)c2cc(NC(=O)C3CC3)ccc2N2CCOCC2)cc1	7%	-29%	-3%	-3	22%	-17%
O=C(NCc1ccco1)c1ccc2c(c1)N(Cc1ccc(Cl)cc1)CCS2	10%	?	6%	-60*	-2%	?
CCOC(=O)c1ccc(NC(=O)c2ccc3c(c2)CCN3S(=O)(=O)c2ccc(Cl)cc2)cc1	-10%	?	0%	.	8%	7.3µM*
O=C(CSc1nc(-c2ccc(F)cc2)cc(C(F)(F)F)n1)NCc1ccccc1	2%	-30%	-2%	.	-18%	-27%
O=C(Nc1ccc(N2CCOCC2)cc1)C1CCN(C(=O)OCc2ccccc2)CC1	-6%	-21%	.	-12	12%	2%
COC(=O)C1(C(=O)OC)CCCCN(S(=O)(=O)c2ccc(C)cc2)CCC1	.	21µM*	.	3	.	?
Cc1cc(C)cc(NC(=O)[C@H]2O[C@@H]3OC(C)(C)O[C@@H]3[C@H]3OC(C)(C)O[C@H]32)c1	-3%	?	3%	.	-19%	-8%
O=C(NCCn1ccc2ccccc21)c1ccc(S(=O)(=O)N2CCCCC2)cc1	-31%	23µM*	-6%	20	?	?
O=C(CSc1nc2c([nH]c3ccccc32)c(=O)n1-c1ccc(F)cc1)N1CCCCCC1	-33%	?	-4%	.	1%	?
O=C(OCc1ccccc1)N1CCN(/[N+]([O-])=N/Oc2ccc([N+](=O)[O-])cc2[N+](=O)[O-])CC1	-108%	.	.	.	?	.
COC(=O)c1ccc(NC(=S)N2CCN(Cc3ccc(Cl)cc3)CC2)cc1	-36%	16µM*	6%	14	0%	?
Cc1cc(C)c2c(CN3CCN(C)CC3)cc(=O)oc2c1	2%	-7%	2%	-4	16%	-10%
CN(Cc1ccccc1)c1oc(-c2ccco2)nc1C#N	7%	-15%	8%	-71*	-4%	-1%
COc1cc2nc(N3CCCN(C)CC3)nc(NC3CCCCC3)c2cc1OC	.	8.9µM*	.	.	.	7.9µM*
COc1ccc(CN(Cc2cc3cccc(C)c3n3nnnc23)C(=O)N2CCOCC2)cc1	-6%	?	4%	7	0%	16µM*
Cc1cccc(Cn2c(=O)n(Cc3ccccc3)c(=O)c3sc4ccccc4c32)c1	18%	23µM*	-2%	.	-16%	?
CCOC(=O)c1sc(NC(=O)CSc2nc3c(cc2C#N)CCCCCC3)c(C#N)c1C	-17%	26µM*	4%	28	21%	16µM*

Bioassay records from PubChem.
